Measurements taken from PubChem BioAssay (Tox21).
Unmarked numbers belong to inactive results. Results filed as inconclusive are left out. A call without a number means that no potency is given here. Calls of active or inactive are those of the source. Unless noted, calls come from the whole dose curve; as a rule, active = well fitted curve in the direction sought with a large enough effect in the repeat runs; inconclusive = weak or mixed curves; inactive = no such curve, though single readings can be large; an effect the other way counts as inactive or inconclusive.

Key:
[1] = qHTS assay to identify small molecule agonists of the TGF-beta/Smad signaling pathway - cell viability counter screen (AID 1346829); note: top concentration of the series differs between compounds; nearly all actives have a fitted effect of over 45% in size
How it was run: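 Compound-treated SBE-bla HEK 293T cells (5 hr, 37 C) were assessed for viability with CellTiter-Glo in parallel with the reporter read.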

[2] = Human pregnane X receptor (PXR) small molecule agonists, qHTS cell viability counter screen (AID 1346977); note: nearly all actives have a fitted effect of over 50% in size
How it was run: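 Tox21 qHTS format; PXR-Luc HepG2, 2,000/well, charcoal-stripped FBS 5%. Cpd exposure 24hr. Read: CellTiter-Fluor fluorescence, multiplexed with luciferase.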

[3] = Caspase-3/7 induction in HepG2 cells by small molecules, qHTS assay (AID 1346978); note: nearly all actives have a fitted effect of over 15% in size
How it was run: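 Caspase-3/7 induction was measured by Caspase-Glo 3/7 luminescence (30 min, room temperature) after a 17 hr compound exposure of wild-type HepG2 cells seeded at 2,000 per well and pre-incubated 5 hr.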

[4] = Caspase-3/7 induction in CHO-K1 cells by small molecules, qHTS cell viability counter screen (AID 1346979); note: nearly all actives have a fitted effect of over 35% in size
How it was run: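 CellTiter-Fluor viability check, qHTS format: wild-type CHO-K1, 16hr compound treatment, 1hr reagent incubation, fluorescence read.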

[5] = Caspase-3/7 induction in CHO-K1 cells by small molecules, qHTS assay (AID 1346980); note: nearly all actives have a fitted effect of over 15% in size
How it was run: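 Luminescent Caspase-Glo 3/7 read (30min, room temperature) quantified apoptosis induction. Cells were wild-type CHO-K1, treated with compound for 17hr at 37 C and 5% CO2.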

[6] = Caspase-3/7 induction in HepG2 cells by small molecules, qHTS cell viability counter screen (AID 1346981); note: series mostly up to about 92 µM; nearly all actives have a fitted effect of over 30% in size
How it was run: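 In this quantitative HTS counter screen, compounds delivered in DMSO were left on unmodified HepG2 cells for 16 hr at 37 C. Viability was then determined fluorometrically with CellTiter-Fluor, in parallel with caspase-3/7 induction in the same wells.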

[7] = target: Nuclear receptor subfamily 1 group I member 2 (Homo sapiens) (UniProt O75469); test: Human pregnane X receptor (PXR) small molecule agonists, qHTS assay (AID 1346982); note: nearly all actives have a fitted effect of over 35% in size; note: potency is the fitted concentration of half-maximal effect
How it was run: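 Reporter HepG2 cells expressing PXR-Luc are cultured in charcoal-stripped FBS (5%), treated with compounds for 24 hr at 37 C, and assayed by ONE-Glo luminescence after 30 min at room temperature.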

[8] = target: Cytochrome P450 2D6 (Homo sapiens) (UniProt P10635); test: Cytochrome P450 Family 2 Subfamily D Member 6 (CYP2D6) small molecule antagonists: luciferase reporter qHTS assay (AID 1671196); note: series mostly up to about 120 µM; nearly all actives have a fitted effect of over 50% in size
How it was run: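 Test chemicals meet CYP2D6 plus proluciferin substrate (10 min, RT); NADPH regenerating solution then drives turnover for 1 h. Detection reagent halts the reaction; luminescence measured after 20 min.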

[9] = target: Cytochrome P450 2C19 (Homo sapiens) (UniProt P33261); test: Cytochrome P450 Family 2 Subfamily C Member 19 (CYP2C19) small molecule antagonists: luciferase reporter qHTS assay (AID 1671197); note: nearly all actives have a fitted effect of over 65% in size; note: potency is the fitted concentration of half-maximal effect; for activity change, negative = inhibition: series mostly up to about 120 µM
How it was run: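 P450-Glo CYP2C19 screening system; proluciferin substrate; DMSO compound stocks; 10 min RT preincubation; NADPH regeneration, 1 h at 37C; luciferin detection reagent, 20 min RT; luminescence as RLU.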

[10] = target: Cytochrome P450 2C9 (Homo sapiens) (UniProt P11712); test: Cytochrome P450 Family 2 Subfamily C Member 9 (CYP2C9) small molecule antagonists: luciferase reporter qHTS assay (AID 1671198); note: nearly all actives have a fitted effect of over 50% in size; note: potency is the fitted concentration of half-maximal effect; for activity change, negative = inhibition: series mostly up to about 120 µM
How it was run: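 Enzyme-substrate mix preincubated with compound 10 min at room temperature; reaction started with NADPH regeneration solution, 1 h 37C. Luminescent luciferin product read after 20 min detection reagent.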

[11] = target: Voltage-gated inwardly rectifying potassium channel KCNH2 (Homo sapiens) (UniProt Q12809); test: Human Ether-a-go-go-Related Gene (hERG) channel small molecule antagonists: fluorescence cell-based qHTS assay (AID 1671200);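 note: hERG-expressing U2OS cells given a thallium stimulus after FluxOR II dye loading; series mostly up to about 77 µM; nearly all actives have a fitted effect of over 50% in size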
How it was run: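 Kinetic two-minute fluorescence traces, sampled at 1 s, were collected following thallium stimulus of U2OS cells (1000 per well) that had been cultured overnight at 37 C and loaded with FluxOR II.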

[12] = target: Cytochrome P450 3A4 (Homo sapiens) (UniProt P08684); test: Cytochrome P450 Family 3 Subfamily A Member 4 (CYP3A4) small molecule antagonists: luciferase reporter qHTS assay (AID 1671201); note: nearly all actives have a fitted effect of over 50% in size; note: potency is the fitted concentration of half-maximal effect; for activity change, negative = inhibition: series mostly up to about 120 µM
How it was run: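 Proluciferin-to-luciferin conversion by CYP3A4, NADPH-regenerated, 1 h RT; luminescence read as RLU. Ketoconazole as control.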

[13] = qHTS assay to identify small molecule agonists of the TGF-beta/Smad signaling pathway (AID 1346859; active = well fitted activation curve with a large enough effect in the signal ratio in the repeat runs, not every such curve was filed as active; the % refers to the signal ratio; note: series mostly up to about 77 µM)
How it was run: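 Each well held 4,000 SBE-bla HEK 293T cells incubated overnight before compound addition; 5 hr later the cleavable FRET substrate went on for 2 hr at room temperature, and fluorescence was read at two emissions.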

[14] = target: Cytochrome P450 1A2 (Homo sapiens) (UniProt P05177); test: Cytochrome P450 Family 1 Subfamily A Member 2 (CYP1A2) small molecule antagonists: luciferase reporter qHTS assay (AID 1671199); note: nearly all actives have a fitted effect of over 50% in size; note: potency is the fitted concentration of half-maximal effect; for activity change, negative = inhibition: series mostly up to about 120 µM
How it was run: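 Steps: enzyme-substrate mix dispensed; test compounds and furafylline control pinned in; 10 min room temperature; NADPH regeneration solution added, 1 h; reaction stopped with luciferin detection reagent; luminescence read after 20 min.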

[15] = target: Thyrotropin-releasing hormone receptor (Homo sapiens) (UniProt P34981); test: qHTS assay to identify small molecule antagonists of the thyrotropin-releasing hormone receptor (TRHR) signaling pathway (AID 1346877; active = well fitted inhibition curve with a large enough effect in the repeat runs, not every such curve was filed as active; note: series mostly up to about 51 µM)
How it was run: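 Kinetic fluorescence (3 min, 1 s resolution) following stimulation with TRH at 1 nM final; HEK293 cells bearing human TRHR; 5 min compound preincubation at RT; concentration-response over 15 points, triplicates.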

[16] = target: Thyrotropin-releasing hormone receptor (Homo sapiens) (UniProt P34981); test: qHTS assay to identify small molecule agonists of the thyrotropin-releasing hormone receptor (TRHR) signaling pathway (AID 1346891; calls by dose curve; note: series mostly up to about 58 µM)
How it was run: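 Screening of agonists relied on calcium signalling in HEK293 cells expressing human TRHR: dye loading 2 h at 37 °C preceded compound addition and a 3-min fluorescence time course.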

Sequence of Nuclear receptor subfamily 1 group I member 2 (Homo sapiens) (O75469 whole entry, looked up): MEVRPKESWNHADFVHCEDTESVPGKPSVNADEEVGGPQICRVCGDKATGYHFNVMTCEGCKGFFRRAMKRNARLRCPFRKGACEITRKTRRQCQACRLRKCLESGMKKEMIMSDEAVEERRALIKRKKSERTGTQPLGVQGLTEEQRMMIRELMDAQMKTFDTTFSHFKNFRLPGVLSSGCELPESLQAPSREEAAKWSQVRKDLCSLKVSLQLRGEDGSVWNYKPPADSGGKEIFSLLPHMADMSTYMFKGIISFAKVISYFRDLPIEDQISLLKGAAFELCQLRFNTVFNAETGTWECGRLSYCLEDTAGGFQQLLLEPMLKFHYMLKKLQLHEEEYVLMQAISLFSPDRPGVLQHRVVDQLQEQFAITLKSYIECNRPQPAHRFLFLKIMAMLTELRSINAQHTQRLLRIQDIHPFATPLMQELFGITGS
Sequence of Cytochrome P450 2D6 (Homo sapiens) (P10635 whole entry, looked up): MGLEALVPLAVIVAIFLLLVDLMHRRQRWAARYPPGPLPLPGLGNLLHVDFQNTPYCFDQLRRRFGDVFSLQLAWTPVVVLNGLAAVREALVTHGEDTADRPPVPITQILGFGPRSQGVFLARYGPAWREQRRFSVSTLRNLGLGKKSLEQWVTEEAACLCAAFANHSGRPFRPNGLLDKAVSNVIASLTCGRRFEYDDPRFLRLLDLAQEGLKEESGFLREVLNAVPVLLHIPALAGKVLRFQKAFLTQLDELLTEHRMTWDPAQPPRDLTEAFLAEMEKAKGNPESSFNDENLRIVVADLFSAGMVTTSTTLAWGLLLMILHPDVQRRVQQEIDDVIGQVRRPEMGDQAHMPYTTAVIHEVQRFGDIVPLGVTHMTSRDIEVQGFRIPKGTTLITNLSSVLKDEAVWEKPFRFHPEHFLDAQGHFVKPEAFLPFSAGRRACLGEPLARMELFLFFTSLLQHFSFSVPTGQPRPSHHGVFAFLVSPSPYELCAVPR
Sequence of Voltage-gated inwardly rectifying potassium channel KCNH2 (Homo sapiens) (Q12809 whole entry, looked up): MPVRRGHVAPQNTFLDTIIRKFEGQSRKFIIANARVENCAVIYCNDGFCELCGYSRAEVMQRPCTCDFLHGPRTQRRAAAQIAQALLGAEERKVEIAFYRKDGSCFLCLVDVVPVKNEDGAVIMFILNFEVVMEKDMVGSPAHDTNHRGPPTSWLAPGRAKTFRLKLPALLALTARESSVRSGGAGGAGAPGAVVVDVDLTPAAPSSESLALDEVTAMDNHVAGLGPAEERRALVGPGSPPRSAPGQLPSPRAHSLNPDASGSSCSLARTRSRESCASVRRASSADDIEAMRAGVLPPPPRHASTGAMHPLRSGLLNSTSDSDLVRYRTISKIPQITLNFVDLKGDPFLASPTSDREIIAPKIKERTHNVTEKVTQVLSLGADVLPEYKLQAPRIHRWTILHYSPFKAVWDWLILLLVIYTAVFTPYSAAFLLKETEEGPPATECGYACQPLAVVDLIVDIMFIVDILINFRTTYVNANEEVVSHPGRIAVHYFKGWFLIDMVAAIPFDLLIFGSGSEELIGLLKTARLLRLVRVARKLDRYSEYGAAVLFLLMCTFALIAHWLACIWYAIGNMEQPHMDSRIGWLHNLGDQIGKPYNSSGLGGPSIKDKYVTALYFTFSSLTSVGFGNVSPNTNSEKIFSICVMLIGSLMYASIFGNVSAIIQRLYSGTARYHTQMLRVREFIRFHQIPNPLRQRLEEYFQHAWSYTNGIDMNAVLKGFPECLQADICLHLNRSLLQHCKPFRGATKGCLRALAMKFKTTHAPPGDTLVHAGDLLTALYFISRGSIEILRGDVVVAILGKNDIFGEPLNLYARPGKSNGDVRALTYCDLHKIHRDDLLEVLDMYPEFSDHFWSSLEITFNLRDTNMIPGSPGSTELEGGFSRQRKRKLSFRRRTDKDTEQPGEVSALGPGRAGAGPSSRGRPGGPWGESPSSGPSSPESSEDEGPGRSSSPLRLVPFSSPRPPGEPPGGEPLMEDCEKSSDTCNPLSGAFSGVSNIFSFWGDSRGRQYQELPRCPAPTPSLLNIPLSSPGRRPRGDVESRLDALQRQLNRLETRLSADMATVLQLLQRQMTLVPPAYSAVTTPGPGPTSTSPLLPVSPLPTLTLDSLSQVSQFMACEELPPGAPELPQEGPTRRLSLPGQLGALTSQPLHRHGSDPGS
Sequence of Cytochrome P450 1A2 (Homo sapiens) (P05177 whole entry, looked up): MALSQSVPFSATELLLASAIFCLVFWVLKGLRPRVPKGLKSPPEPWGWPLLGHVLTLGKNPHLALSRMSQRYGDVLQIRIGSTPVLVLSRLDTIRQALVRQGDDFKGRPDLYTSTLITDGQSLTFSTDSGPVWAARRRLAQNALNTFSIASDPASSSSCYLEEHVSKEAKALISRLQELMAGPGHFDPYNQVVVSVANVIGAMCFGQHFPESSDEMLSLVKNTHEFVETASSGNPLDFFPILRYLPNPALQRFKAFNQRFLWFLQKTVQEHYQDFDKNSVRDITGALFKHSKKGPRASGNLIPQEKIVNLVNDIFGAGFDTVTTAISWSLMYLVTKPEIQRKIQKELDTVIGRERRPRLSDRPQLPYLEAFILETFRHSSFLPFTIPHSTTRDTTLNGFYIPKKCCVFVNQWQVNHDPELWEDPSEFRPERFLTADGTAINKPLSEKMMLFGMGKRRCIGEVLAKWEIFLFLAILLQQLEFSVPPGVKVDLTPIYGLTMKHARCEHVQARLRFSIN
Sequence of Cytochrome P450 2C9 (Homo sapiens) (P11712 whole entry, looked up): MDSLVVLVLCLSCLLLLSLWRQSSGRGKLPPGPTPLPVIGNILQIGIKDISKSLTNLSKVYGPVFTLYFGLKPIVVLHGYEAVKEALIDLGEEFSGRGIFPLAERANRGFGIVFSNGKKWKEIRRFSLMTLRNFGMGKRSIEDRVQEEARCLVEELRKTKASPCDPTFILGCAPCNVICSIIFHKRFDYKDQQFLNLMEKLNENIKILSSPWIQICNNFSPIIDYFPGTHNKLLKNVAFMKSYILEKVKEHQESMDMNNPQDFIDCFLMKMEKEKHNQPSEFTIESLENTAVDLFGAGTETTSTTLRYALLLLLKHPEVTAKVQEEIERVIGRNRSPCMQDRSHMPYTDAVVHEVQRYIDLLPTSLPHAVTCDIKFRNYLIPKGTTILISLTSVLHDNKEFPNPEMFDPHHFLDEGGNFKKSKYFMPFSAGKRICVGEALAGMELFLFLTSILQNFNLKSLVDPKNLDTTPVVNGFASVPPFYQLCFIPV
Sequence of Cytochrome P450 2C19 (Homo sapiens) (P33261 whole entry, looked up): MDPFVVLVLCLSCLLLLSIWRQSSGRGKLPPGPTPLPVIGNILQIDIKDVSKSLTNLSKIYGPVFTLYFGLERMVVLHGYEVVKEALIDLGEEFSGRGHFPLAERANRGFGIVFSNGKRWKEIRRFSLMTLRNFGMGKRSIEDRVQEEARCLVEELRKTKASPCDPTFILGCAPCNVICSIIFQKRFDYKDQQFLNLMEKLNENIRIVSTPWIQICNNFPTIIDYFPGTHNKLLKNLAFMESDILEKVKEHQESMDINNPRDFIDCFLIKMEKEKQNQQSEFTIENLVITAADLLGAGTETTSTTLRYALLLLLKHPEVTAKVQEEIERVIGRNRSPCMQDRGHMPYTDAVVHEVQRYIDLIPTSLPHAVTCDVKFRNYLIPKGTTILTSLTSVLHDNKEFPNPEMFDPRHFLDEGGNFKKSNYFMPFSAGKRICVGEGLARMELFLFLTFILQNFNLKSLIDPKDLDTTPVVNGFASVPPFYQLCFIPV
Sequence of Cytochrome P450 3A4 (Homo sapiens) (P08684 whole entry, looked up): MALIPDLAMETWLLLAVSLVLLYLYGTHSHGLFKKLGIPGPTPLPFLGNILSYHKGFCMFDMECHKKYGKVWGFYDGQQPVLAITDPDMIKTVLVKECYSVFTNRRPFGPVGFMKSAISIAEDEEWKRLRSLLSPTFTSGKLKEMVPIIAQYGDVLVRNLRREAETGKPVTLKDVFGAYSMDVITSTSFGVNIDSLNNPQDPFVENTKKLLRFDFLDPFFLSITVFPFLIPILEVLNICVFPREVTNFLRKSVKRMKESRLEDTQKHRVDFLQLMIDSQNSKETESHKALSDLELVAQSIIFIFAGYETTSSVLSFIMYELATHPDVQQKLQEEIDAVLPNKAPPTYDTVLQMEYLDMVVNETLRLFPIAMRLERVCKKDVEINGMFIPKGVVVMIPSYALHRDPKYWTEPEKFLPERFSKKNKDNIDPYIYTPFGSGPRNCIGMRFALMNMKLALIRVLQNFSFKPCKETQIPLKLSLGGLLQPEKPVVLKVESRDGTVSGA
Sequence of Thyrotropin-releasing hormone receptor (Homo sapiens) (P34981 whole entry, looked up): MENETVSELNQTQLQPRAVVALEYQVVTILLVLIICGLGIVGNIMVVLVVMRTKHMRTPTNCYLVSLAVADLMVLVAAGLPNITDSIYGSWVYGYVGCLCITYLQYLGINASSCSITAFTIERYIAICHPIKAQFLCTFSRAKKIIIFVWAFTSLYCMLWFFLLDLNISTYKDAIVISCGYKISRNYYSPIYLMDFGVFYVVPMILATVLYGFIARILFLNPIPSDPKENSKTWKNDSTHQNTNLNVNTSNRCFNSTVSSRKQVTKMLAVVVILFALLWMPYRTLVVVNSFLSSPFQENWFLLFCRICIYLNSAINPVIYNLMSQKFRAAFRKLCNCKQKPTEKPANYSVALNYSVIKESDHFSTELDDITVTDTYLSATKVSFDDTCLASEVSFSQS

With C=C(C)[C@@H]1CC=C(C)C(=O)C1 the outcome [1] was “inactive”, the outcome [2] was “inactive” and the outcome [3] was “inactive”. For the same compound, the Potency [4] was “inactive”, the outcome [5] was “inactive” and the outcome [6] was “inactive”. For the same compound, the Potency [7] was “inactive”, the Potency [8] was “inactive” and the Potency [9] was “inactive”. The Potency [10] was “inactive”, the Potency [11] was “inactive” and the Potency [12] was “inactive”.
With CN(C)CCN(C)CCO the outcome [1] was “inactive”, the outcome [13] was “inactive” and the outcome [2] was “inactive”. The outcome [3] was “inactive”, the Potency [4] was “inactive” and the outcome [5] was “inactive”. The outcome [6] was “inactive”, the Potency [7] was “inactive” and the Potency [9] was “inactive”. The Potency [10] was “inactive”, the Potency [14] was “inactive” and the Potency [11] was “inactive”. For the same compound, the Potency [12] was “inactive”.
With CCCC(CC)c1ccccc1 (stereo unspecified) the outcome [1] was “inactive”, the outcome [13] was “inactive” and the outcome [2] was “inactive”. The outcome [3] was “inactive”, the Potency [4] was “inactive” and the outcome [5] was “inactive”. For the same compound, the outcome [6] was “inactive”, the Potency [8] was “inactive” and the Potency [9] was “inactive”. For the same compound, the Potency [10] was “inactive”, the Potency [11] was “inactive” and the Potency [12] was “inactive”.
In the case of CCCCCc1cccc(=O)o1, the outcome [1] is reported as “inactive”, the outcome [13] is reported as “inactive” and the outcome [3] is reported as “inactive”. For the same compound, the Potency [4] was “inactive”, the outcome [5] was “inactive” and the outcome [6] was “inactive”. For the same compound, the Potency [7] was “inactive”, the Potency [8] was “inactive” and the Potency [14] was 35.6 µM (active). For the same compound, the Potency [11] was “inactive” and the Potency [12] was “inactive”.
In the case of CC1OCCC1=O (stereo unspecified), the outcome [13] is reported as “inactive”, the outcome [15] is reported as “inactive” and the outcome [16] is reported as “inactive”. The outcome [2] was “inactive”, the outcome [3] was “inactive” and the Potency [4] was “inactive”. For the same compound, the outcome [5] was “inactive”, the outcome [6] was “inactive” and the Potency [7] was “inactive”. For the same compound, the Potency [8] was “inactive”, the Potency [9] was “inactive” and the Potency [10] was “inactive”. The Potency [14] was “inactive”, the Potency [11] was “inactive” and the Potency [12] was “inactive”.
In the case of Cc1c(Cl)cccc1Cl, the outcome [1] is reported as “inactive”, the outcome [13] is reported as “inactive” and the outcome [2] is reported as “inactive”. The outcome [3] was “inactive”, the Potency [4] was “inactive” and the outcome [5] was “inactive”. For the same compound, the outcome [6] was “inactive”, the Potency [7] was “inactive” and the Potency [8] was “inactive”. The Potency [9] was “inactive”, the Potency [10] was “inactive” and the Potency [11] was “inactive”. For the same compound, the Potency [12] was “inactive”.
[O]=[Mo](=[O])=[O] gave an activity change, negative = cytotoxicity [1] of 7.35% [at 15.8 µM], an activation [13] of 0.212% [at 15.8 µM] and a caspase activation [3] of 1.23% [at 19 µM]. For the same compound, the activity change, negative = cytotoxicity [4] was 3.86% [at 19 µM], the caspase-3/7 activation [5] was 0.334% [at 19 µM] and the activity change, negative = cytotoxicity [6] was -3.34% [at 19 µM]. For the same compound, the activation [7] was 1.34% [at 19 µM], the activity change, negative = inhibition [8] was -4.35% [at 23.6 µM] and the activity change, negative = inhibition [9] was -2.98% [at 23.6 µM]. It also gave an activity change, negative = inhibition [10] of -0.296% [at 23.6 µM], an activity change, negative = inhibition [14] of 2.53% [at 23.6 µM] and an activity change, negative = inhibition [11] of -1.28% [at 15.8 µM]. It also gave an activity change, negative = inhibition [12] of -5.3% [at 23.6 µM].
In the case of C=C(C)C1CC=C(C)C(=O)C1 (stereo unspecified), the outcome [1] is reported as “inactive”, the outcome [13] is reported as “inactive” and the outcome [3] is reported as “inactive”. For the same compound, the Potency [4] was “inactive”, the outcome [5] was “inactive” and the outcome [6] was “inactive”. The Potency [7] was “inactive”, the Potency [8] was “inactive” and the Potency [9] was “inactive”. For the same compound, the Potency [10] was “inactive”, the Potency [14] was “inactive” and the Potency [11] was “inactive”.
For Cc1ccc(N)cc1S(=O)(=O)O, the outcome [1] was “inactive”, the outcome [13] was “inactive” and the outcome [2] was “inactive”. The outcome [3] was “inactive”, the Potency [4] was “inactive” and the outcome [5] was “inactive”. For the same compound, the outcome [6] was “inactive”, the Potency [7] was 61.1 µM (active) and the Potency [9] was 79.6 µM (active). For the same compound, the Potency [10] was 63.3 µM (active), the Potency [11] was “inactive” and the Potency [12] was “inactive”.
With CCOc1cccc(N)c1 the outcome [1] was “inactive”, the outcome [13] was “inactive” and the outcome [2] was “inactive”. For the same compound, the outcome [3] was “inactive”, the Potency [4] was “inactive” and the outcome [5] was “inactive”. The outcome [6] was “inactive”, the Potency [7] was “inactive” and the Potency [9] was 6.3 µM (active). The Potency [10] was 7.93 µM (active), the Potency [14] was 35.4 µM (active) and the Potency [11] was “inactive”. The Potency [12] was 2.23 µM (active).
